Results filed as inconclusive are left out. The source made the active and inactive calls. Calls follow the shape of the dose curve; as a rule, active = well fitted cell-killing curve with a large enough effect in the repeat runs (not every such curve was filed as active); inconclusive = weak or mixed curves, or effect the other way; inactive = no such curve, though single readings can be large or run the other way.

Consider 40 molecules from PubChem BioAssay (Tox21).
% is scaled to controls: 0 for no effect and ±100 for the full control effect.

The assay is described as follows: qHTS assay to identify small molecule antagonists of the estrogen related receptor signaling pathway with the pleiotropic PPARgamma coactivator (PGC) from Tox21 10K library - cell viability counter screen (AID 1224840). Also: nearly all actives have a fitted effect of over 40% in size. As to conditions: PGC/ERR reporter cells viability, CellTiter-Fluor, 17.5 h; series mostly up to 92.4 µM. The source says:
National Center for Advancing Translational Sciences [NCATS]
NIH Chemical Genomics Center [NCGC]
U.S. Environmental Protection Agency [EPA]
National Institutes of Environmental Health Sciences [NIEHS]
National Toxicology Program [NTP]
U.S. Food and Drug Administration [FDA]
Estrogen related receptors (ERRs), the first orphan nuclear receptors discovered, play an important role in the control of cellular energy metabolism. ERRs are required for high-energy production in response to the environmental challenges. The pleiotropic PPARgamma coactivator (PGC) is a major partner of ERR and a key regulator in energy homeostasis. Together they have been implicated in the etiology of metabolic disorders such as Type 2 diabetes and metabolic syndrome. ERR-alpha was also identified as an adverse marker for breast cancer progression; ERR-alpha-positive tumors have a poor prognosis. To screen and to identify environmental compounds that perturb the ERR and PGC/ERR signaling pathways could provide valuable information for potential therapeutic or preventive measures in the treatment of metabolic disease. To differentiate true PGC/ERR antagonists or agonist from cytotoxic substances, the assay is multiplexed with cell viability assay.
Tox21 Assay Protocol Summary:
The PGC/ERR cells were dispensed at 2,000 cells/5 ul/well in 1536-well white plates using a Multidrop dispenser. After the assay plates were incubated at a 37 C/5% CO2 incubator for 6 hours, 23 nL of compounds dissolved in DMSO, positive and negative controls or DMSO only was transferred to the assay plate by a pin tool. The plates were incubated at 37 C for 17.5 hours. 1 ul/well of CellTiter-Fluor reagent was added into the assay plates using a Flying Reagent Dispenser. After 30-minute incubation at 37 C/5% CO2, the fluorescence intensity in the plates was measured using a ViewLux plate reader.
For the molecule `Nc1ccc(/C=C/c2ccc(N)cc2S(=O)(=O)O)c(S(=O)(=O)O)c1`, the viability change, negative = cytotoxic is 2.38% [at 0.349 µM] (inactive).

For `CC(=O)N(CC(O)CO)c1c(I)c(C(=O)NCC(O)CO)c(I)c(C(=O)NCC(O)CO)c1I` (stereo not given), the molecule was classed as inactive.

For the molecule `CN(C)CCOCCN(C)CCO`, the molecule was classed as inactive.

In the case of `CN[C@@H]1[C@@H](O)[C@@H](O[C@@H]2[C@H](O)[C@H](O[C@H]3OC(CN)=CC[C@H]3N)[C@@H](N)C[C@H]2N)OCC1(C)O` (stereo not given in full), the molecule was called inactive.

Regarding `c1ccccc1`, the result was inactive.

As to `CC(=O)OC(C)(C)Cc1ccccc1`, the molecule was classed as inactive.

For `O=C(Nc1cccc(C2=NCCN2)c1)Nc1cccc(C2=NCCN2)c1`, the viability change, negative = cytotoxic is 0.87% [at 19 µM] (inactive).

On to `Cc1nc([N+](=O)[O-])cn1-c1ccc([N+](=O)[O-])cc1`, for which the result was inactive.

Regarding `CCCCCCCC/C=C\CCCCCCCC(=O)OC[C@@H](O)[C@H]1OC[C@H](O)[C@H]1O`, the outcome was inactive.

As to `CC(=O)c1ccc2c(c1)CCCC2`, the outcome was inactive.

With `CCCCCCCCCCCCOC(C)=O`, the call was inactive.

For the molecule `CCc1nccnc1C`, the outcome was inactive.

`O=C(O)Cc1cccc(-c2cc(CCCCCCc3ccc(O[C@H]4O[C@H](CO)[C@@H](O)[C@H](O)[C@@H]4O)c(-c4cccc(CC(=O)O)c4)c3)ccc2O[C@H]2O[C@H](CO)[C@@H](O)[C@H](O)[C@@H]2O)c1`: the viability change, negative = cytotoxic was -0.865% [at 0.349 µM] (inactive).

For the molecule `N#CCCOCCOCCC#N`, the outcome was inactive.

As to `CCCCCCCCCOCC1CO1` (stereo not given), the call was inactive.

Turning to `COC(=O)CCC(=O)O`, the outcome was inactive.

As to `CC(C)COC(=O)COc1ccc(Cl)cc1Cl`, the molecule was classed as inactive.

On to `NS(=O)(=O)c1cc2c(cc1Cl)NC(CC1CCCC1)NS2(=O)=O` (stereo not given), for which the outcome was inactive.

Regarding `CNCc1ccccc1`, the result was inactive.

On to `C=CCOc1cc(Cl)ccc1C(=O)NCCN(CC)CC`, for which the molecule was classed as inactive.

In the case of `CCNC(=O)/C=C/c1cccc(Br)c1`, the molecule was classed as inactive.

For `CCN1CN(CC)CN(CC)C1`, the call was inactive.

With `Nc1nc(=O)n([C@@H]2O[C@H](CO)[C@@H](O)[C@@H]2F)cc1I`, the molecule was classed as inactive.

`O=P(O)(O)OCC(O)CO` (stereo not given): the outcome was inactive.

As to `CC(C)COC(=O)/C=C/c1ccccc1`, the molecule was classed as inactive.

Regarding `O=C1OC(=O)c2cc(Oc3ccc4c(c3)C(=O)OC4=O)ccc21`, the molecule was classed as inactive.

In the case of `CCN(Cc1cccc(S(=O)(=O)O)c1)c1ccccc1`, the outcome was inactive.

`COc1ccc(OC)c(NC(=O)CC(C)=O)c1`: the outcome was inactive.

Regarding `OC(CCN1CCCCC1)(c1ccccc1)c1ccccc1`, the outcome was inactive.

Regarding `CCNC(=O)NCCCOc1cccc(CN2CCCCC2)c1`, the outcome was inactive.

On to `CCC(C)N` (stereo not given), for which the result was inactive.

Turning to `CCC(=O)c1ccc(O)cc1`, the outcome was inactive.

For the molecule `O=C(O)c1ccccc1C(=O)Nc1ccc(S(=O)(=O)Nc2nccs2)cc1`, the outcome was inactive.

Turning to `Nc1ccnc(=O)[nH]1`, the call was inactive.

Regarding `C=CC(C)(O)CC/C=C(\C)CC` (stereo not given), the result was inactive.

In the case of `CC(=O)OCCCc1ccccc1`, the molecule was called inactive.

Regarding `O=S1(=O)CCCC1`, the call was inactive.

Regarding `CN(C1CCCCC1)S(=O)(=O)c1ccccc1N`, the molecule was classed as inactive.

`CCC(=O)OCCC(C)CCC=C(C)C` (stereo not given): the outcome was inactive.

For the molecule `CC1=CC[C@H](CC=O)C1(C)C`, the outcome was inactive.
